An excerpt weighted towards active compounds, which were near 16% of everything screened.
uPA surface inh: qHTS for Inhibitors of Cell Surface uPA Generation; cell surface uPA generation assay, qHTS; Potency, µM (series often up to 38.3 µM), for the others: top-dose activity change, negative = inhibition, usual class: inhibitors; 330,000 compounds, 0.31% hits; active means well fitted inhibition curve with a large enough effect; inconclusive means small, poorly fitted or top-dose-only effect; inactive means no such curve, though single readings can be large or run the other way; tested in mouse RAW 264.7 cells; further: potency means the concentration at half of the fitted maximal effect; on the % scale 0 is the no-effect control and ±100 the full control effect; nearly all actives have a fitted effect of over 55% in size
TDP1 cell noCPT: qHTS for Inhibitors of human tyrosyl-DNA phosphodiesterase 1 (TDP1): qHTS in cells in absence of CPT. Potency, µM (top dose mostly 46.2 µM), without a hit: at the highest dose activity change, negative = growth inhibition, actives largely listed as inhibitors. DT40 Tdp1-/- hTDP1 cells, no CPT, ATP luminescence, 48 h. 420,000 compounds, 15% hits; further: potency means the concentration at half of the fitted maximal effect; on the % scale 0 is the no-effect control and ±100 the full control effect; nearly all actives have a fitted effect of over 55% in size
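Stably hTDP1-transfected Tdp1-null chicken DT40 cells were treated with library compounds minus camptothecin and grown for at least 48 hr at 37 °C, after which cellular ATP was quantified by luminescence.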
miR-21 reporter: qHTS Assay for Modulators of miRNAs and/orActivators of miR-21; HeLa miR-21 FLuc reporter, luciferase, 48 h; Potency, µM (highest dose often 38.3 µM), for inactives: at the top dose activity change, positive = activation, most hits filed as activators; 340,000 tested, under 10 active;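 further: % of control where 0% means no effect; miR-21 action dims this reporter so a rising signal means less miR-21 action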
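HeLa miR-21-FLuc reporter line, endogenous miR-21; 2000 cells/well in DMEM/10% FBS; compound titration up to ~40uM final, 48 h, 37 degree Celsius; luciferase detection reagent, 15 min lysis, CCD luminescence.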
TDP1 inh: qHTS Assay for Inhibitors of Tyrosyl-DNA Phosphodiesterase (TDP1). Tyrosyl-DNA phosphodiesterase 1 (Homo sapiens), Q9NUW8. 350,000 compounds, 0.28% hits. Potency, µM (series often up to 130 µM), for the others: at the top dose activity change, negative = inhibition, usual class: inhibitors. recombinant TDP1, AlphaScreen DNA substrate cleavage; further: potency means the concentration at half of the fitted maximal effect; on the % scale 0 is the no-effect control and ±100 the full control effect; nearly all actives have a fitted effect of over 40% in size
Target sequence (Q9NUW8 whole entry, looked up): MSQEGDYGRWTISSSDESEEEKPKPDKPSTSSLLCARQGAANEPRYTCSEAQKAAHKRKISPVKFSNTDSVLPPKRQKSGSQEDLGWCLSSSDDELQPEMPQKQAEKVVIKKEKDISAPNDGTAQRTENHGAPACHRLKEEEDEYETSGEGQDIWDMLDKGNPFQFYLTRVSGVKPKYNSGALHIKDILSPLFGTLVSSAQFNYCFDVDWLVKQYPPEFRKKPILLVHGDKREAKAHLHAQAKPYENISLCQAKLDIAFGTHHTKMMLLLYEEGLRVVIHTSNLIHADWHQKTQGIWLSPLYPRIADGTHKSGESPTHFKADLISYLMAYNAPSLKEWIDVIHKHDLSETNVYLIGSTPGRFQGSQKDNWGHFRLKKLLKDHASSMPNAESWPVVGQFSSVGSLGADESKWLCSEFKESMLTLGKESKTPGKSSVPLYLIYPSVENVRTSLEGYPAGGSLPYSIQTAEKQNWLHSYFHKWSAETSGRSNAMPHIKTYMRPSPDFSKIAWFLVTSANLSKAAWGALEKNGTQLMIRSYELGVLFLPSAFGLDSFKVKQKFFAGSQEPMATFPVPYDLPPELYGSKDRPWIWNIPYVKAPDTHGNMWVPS
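E. coli-derived human Tdp1, 1 nM final. Cpd preinc 15 min RT; substrate 15 nM final, 5 min RT; AS bead mix 10 ug/ml final, 10 min RT. Signal loss = tyrosine-FITC cleavage. No-enzyme wells = max signal.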
DT40 TDP1 CPT: qHTS for Inhibitors of human tyrosyl-DNA phosphodiesterase 1 (TDP1): qHTS in cells in presence of CPT. Potency, µM (top dose mostly 46.2 µM), inactives show at the top dose activity change, negative = growth inhibition, usual class: inhibitors. chicken DT40 Tdp1-/-;hTDP1 cells + 20 nM CPT, ATP luminescence, 48 h. 420,000 compounds, 12% hits. AID 686979, 2013; further: potency means the concentration at half of the fitted maximal effect; on the % scale 0 is the no-effect control and ±100 the full control effect; nearly all actives have a fitted effect of over 55% in size
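Cell growth measured by CellTiter-Glo luminescence after a minimum 48 h, 37 C compound exposure with 20 nM CPT in Tdp1-knockout DT40 cells stably expressing hTDP1, seeded 400/well; qHTS titration format.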
* marks the source's active call; other numbers are inactive results; ? = inconclusive; / = no result shown; [ ] = another dose, or the depositor's remark. Unless noted, the call rests on the fitted dose curve; in most records, active means well fitted curve in the direction sought with a large enough effect; inconclusive means small, poorly fitted or top-dose-only effect, or another doubt; inactive means no such curve, though single readings can be large; an effect the other way counts as inactive or inconclusive.

SMILES	uPA surface inh	TDP1 cell noCPT	miR-21 reporter	TDP1 inh	DT40 TDP1 CPT
O=C(NCCN1CCCCC1)c1cccc2c1C(=O)c1ccc(N3CCCC3)cc1S2(=O)=O	-14%	-20%	/	4%	3%
CCOC(=O)C1(CCc2ccccc2)CCN(Cc2nccn2CC)CC1	5%	18µM*	-2%	/	?
O=C1C2C3C=CC(C3)C2C(=O)N1/N=C/c1cn(Cc2ccc(F)cc2)c2ccccc12 (stereo unspecified)	16%	-19%	-8%	-2%	-3%
COc1ccc(C(C)=O)cc1CSc1nnc(Nc2ccccc2)s1	1%	16µM*	26%	3%	?
CN(C)S(=O)(=O)c1cccc(NC(=O)COC(=O)c2ccc3ccccc3n2)c1	-46%	6%	/	0%	1%
CCC(C)(C)n1nnnc1C(c1cc2cc3c(cc2[nH]c1=O)OCO3)N1CCN(C)CC1 (stereo unspecified)	9%	-5%	-1%	4%	-5%
S=C(NCCc1ccccc1)Nc1ccccn1	-3%	18µM*	-48%	0%	6.5µM*
COc1cc(C)ccc1OCCSc1nc2ccc(NC(=O)c3ccc(F)cc3)cc2s1	/	8.2µM*	-4%	3%	?
Cc1nn(CC(=O)NCC(C)c2ccccc2)c(=O)c2cc3ccccc3n12 (stereo unspecified)	/	-28%	-2%	0%	-23%
Cc1cc(C)c(NC(=O)Cn2nnc3sc4c(c3c2=O)CCC(C(C)(C)C)C4)c(C)c1 (stereo unspecified)	/	21µM*	0%	2%	15µM*
C/C=C(/C)C(=O)OC(C)(C)[C@@H]1Cc2c(ccc3ccc(=O)oc23)O1	1%	?	-4%	1%	18µM*
O=S1(=O)C=CC(Sc2nc3ccccc3[nH]2)C1 (stereo unspecified)	0%	21µM*	-1%	-5%	13µM*
CC(=O)c1ccc(N2CCN(C(=O)c3cccs3)C(C)C2)c(F)c1 (stereo unspecified)	18%	21µM*	5%	8%	?
CCOc1cc(NC(=S)Nc2ccccc2)c(OCC)cc1NC(=O)c1ccccc1	9%	26µM*	5%	10%	18µM*
CC1(C)Cc2c(sc(NC(=O)COc3ccc(Cl)cc3)c2C#N)C(C)(C)N1	-1%	?	-5%	10%	?
COc1cccc(CNC(=O)C2CCCN(c3ncnc4onc(-c5ccc(F)cc5)c34)C2)c1 (stereo unspecified)	/	?	0%	5%	?
O=C1CCCN1CCCn1cnc2c([nH]c3ccc(F)cc32)c1=O	3%	-1%	-18%	9%	11%
Cc1[nH]c(=O)sc1C(=O)NCc1ccc([N+](=O)[O-])cc1	/	-26%	/	/	?
COc1ccccc1C(CC(=O)Nc1nccs1)c1ccco1 (stereo unspecified)	2%	15µM*	-6%	8%	?
O=C(/C=C/c1cccc(F)c1)Nc1ccc(S(=O)(=O)N2CCOCC2)cc1	-5%	?	/	1%	?
CCN1CCOC(=O)C1CC(=O)Nc1cc(Cl)ccc1OC (stereo unspecified)	/	2.6µM*	-19%	-1%	4.6µM*
CCOC(=O)c1ccc(S(=O)(=O)NC2CCC(C)CC2)cc1 (stereo unspecified)	?	21µM*	/	-3%[56.1 µM]	16µM*
Cc1cc(C)n2c(SCc3cccs3)nnc2n1	2%	-16%	-32%	7%	0%
C1=C(C(c2nnnn2C2CCCCC2)N2CCCCC2)COc2ccccc21 (stereo unspecified)	5%	16µM*	0%	2%	?
CCOc1cc(CN2CCN(c3ccc(C(C)=O)cc3)CC2)ccc1OC	-12%	?	3%	0%	?
SMILES	uPA surface inh	TDP1 cell noCPT	miR-21 reporter	TDP1 inh	DT40 TDP1 CPT
COc1ccc(Cl)cc1C(=O)NCC(=O)OCc1ccccc1	1%	-15%	/	-7%[0.505 µM]	1%
COCCCNC(=O)C[C@H]1C[C@H](C(=O)N2CCCCC2)[C@@]2(C)c3[nH]c4ccc(Cl)cc4c3CCN2C1=O	-6%	13µM*	/	-2%[56.1 µM]	21µM*
CN(CC(=O)Nc1ccccc1Br)C(=O)c1cc(S(=O)(=O)N(C)C)ccc1N1CCCC1	3%	-20%	/	/	-15%
O=c1cc(CSCc2ccc(Cl)cc2)[nH]c(=O)[nH]1	3%	12%	-1%	3%	-2%
CC(=C1C(=O)c2ccccc2C1=O)N1CCN(c2ccc(F)cc2)CC1	-2%	-27%	-13%	6%	1%
O=C(C[C@H]1C/C=C\C[C@H](Cc2ccc(F)cc2)C(=O)OC[C@@H]2CCCN2C1=O)N[C@H](CO)Cc1ccccc1	19%	-28%	/	3%	-28%
Cc1ccccc1-n1c(SCC(=O)Nc2ccc3c(c2)OCO3)nnc1-c1ccccn1	0%	?	14%	3%	-1%
Clc1ccc(OCc2nn3c(C4CCCCC4)nnc3s2)cc1	5%	21µM*	-4%	5%	21µM*
O=C(Nc1ccc(N2CCN(C(=O)c3ccccc3)CC2)c(Cl)c1)c1ccc(Br)o1	/	21µM*	?	2%	23µM*
Cc1ccc(Nc2c(-c3ccc(N4CCOCC4)cc3)nc3ccc(Cl)cn23)cc1	/	-21%	-1%	-2%	-20%
O=S(=O)(NCc1ccccc1Cl)c1ccc(-c2cnc(C3CC3)o2)cc1	/	2.9µM*	25%	-1%	3.7µM*
O=C(O)c1ccccc1NS(=O)(=O)c1ccc(NNC(=S)Nc2ccc(OC(F)F)cc2)c([N+](=O)[O-])c1	2%	-29%	14%	11%	?
CCC(CC)NC(=O)COC(=O)c1cccc(C)c1O	2%	-1%	-2%	0%	-12%
COc1ccc(-c2nc3ccccc3o2)cc1NC(=O)COc1c(C)cc(Cl)cc1Cl	/	5.2µM*	-23%	/	2.9µM*
O=C(NCc1cccnc1)C1C2C=CC(C2)C1C(=O)Nc1cccc(C(F)(F)F)c1 (stereo unspecified)	/	-10%	/	/	-22%
N#Cc1c2n(c3c(=O)n(Cc4ccccc4Cl)cnc13)CCCCC2	13%	?	-8%	6%	18µM*
CC(=NNC(=S)Nc1cccc(C)c1)c1ccccn1	-11%	0.033µM*	/	/	0.018µM*
CCCCn1c(SCC(=O)NCc2ccco2)nc2cc(S(N)(=O)=O)ccc21	-2%	-2%	-1%	0%	-19%
CCN(CC)c1ccc(/C=C(/C#N)c2nc3ccccc3[nH]2)c(OC(C)C)c1	10µM*	12µM*	-12%	6%	18µM*
CCCCCCc1ccc(N2C[C@H](CCCCC)[C@@H](CC(=O)NCc3ccccc3)C2=O)cc1	12%	18µM*	0%	/	14µM*
CCOC(=O)[C@]12CCC=C1N(Cc1cccc3ccccc13)C(=O)[C@H](CC(=O)NCCCOC)C2	/	15µM*	/	/	18µM*
OC(c1ccc(F)cc1)c1ncc(-c2ccc(Oc3ccccc3)cc2)[nH]1 (stereo unspecified)	/	16µM*	/	/	?
